From the supplement of paper PMC12669032

Legend:
Assay in all cases: growth AUC relative to DMSO control (median of replicates) (fraction); higher = more growth (less inhibition), active = hit call of the paper
Settings in all cases: 20 µM; 24 h;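 active = AUC reduced over 20% with Padj below 0.05 in at least 2 of 3 replicates; inactive = otherwise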
[1] = tested on: Coprococcus comes
In short: (§1)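 In round-bottom 96-well plates sealed with pierced gas-permeable seals, gut bacterial monocultures in mGAM were grown anaerobically at 37 °C from OD600 0.05 with 20 µM compound (1% DMSO). OD600 readings were taken hourly for 24 h, and the minimum OD was set to 0. Area under the growth curve was then normalised to the plate median of solvent-only wells, or to row and column medians on the industrial chemical plate. The value given is the median of three biological replicates grown on separate days.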

[2] = tested on: Escherichia coli ED1a
In short: as §1

[3] = tested on: Escherichia coli IAI1
In short: as §1

[4] = tested on: Eubacterium rectale
In short: as §1

[5] = tested on: Fusobacterium nucleatum subsp. animalis
In short: as §1

[6] = tested on: Lactobacillus gasseri
In short: as §1

[7] = tested on: Lactobacillus paracasei
In short: as §1

[8] = tested on: Odoribacter splanchnicus
In short: as §1

[9] = tested on: Parabacteroides distasonis
In short: as §1

[10] = tested on: Parabacteroides merdae
In short: as §1

[11] = tested on: Roseburia intestinalis
In short: as §1

[12] = tested on: Streptococcus salivarius
In short: as §1

Measured: growth AUC

CC(C)=CC1C(C(=O)OC(C#N)c2cccc(Oc3ccccc3)c2)C1(C)C (mixture of isomers)
inactive: [1] 0.983 | [2] 1 | [3] 0.967 | [4] 0.965 | [5] 0.921 | [6] 0.921 | [7] 1.23 | [8] 1.01 | [9] 1 | [10] 1 | [11] 0.893 | [12] 0.988

FC(F)C(F)(F)OCC(Cn1cncn1)c1ccc(Cl)cc1Cl (stereo not given)
inactive: [1] 0.979 | [2] 0.972 | [3] 0.966 | [4] 0.804 | [5] 1.02 | [6] 0.912 | [7] 0.841 | [8] 0.981 | [9] 0.951 | [10] 0.932 | [11] 0.956 | [12] 0.996

CCCOCCN(C(=O)CCl)c1c(CC)cccc1CC
inactive: [1] 0.988 | [2] 0.963 | [3] 0.985 | [4] 1.02 | [5] 0.945 | [6] 0.927 | [7] 1.12 | [8] 1.02 | [9] 0.848 | [10] 0.942 | [11] 0.947 | [12] 0.952

NC(=O)/N=C1/SCCN1Cc1ccc(Cl)nc1
inactive: [1] 0.965 | [2] 0.999 | [3] 0.997 | [4] 1.02 | [5] 0.984 | [6] 0.995 | [7] 0.975 | [8] 1.03 | [9] 0.992 | [10] 0.984 | [11] 0.989 | [12] 1.04

CC(C)[C@@H](Nc1ccc(C(F)(F)F)cc1Cl)C(=O)OC(C#N)c1cccc(Oc2ccccc2)c1 (stereo not given in full)
inactive: [1] 0.988 | [2] 1 | [3] 1.05 | [4] 1.04 | [5] 1.06 | [6] 1.02 | [7] 1.04 | [8] 1.05 | [9] 1.09 | [10] 1.03 | [11] 0.961 | [12] 1.01

Nc1nc(N)nc(N)n1
inactive: [1] 0.978 | [2] 0.991 | [3] 1.02 | [4] 0.944 | [5] 1 | [6] 1.01 | [7] 1.05 | [9] 1.23 | [10] 0.981 | [11] 1.09 | [12] 1.02
active: [8] 0.119

CCCCOCN(C(=O)CCl)c1c(CC)cccc1CC
inactive: [1] 0.996 | [2] 1.02 | [3] 1.04 | [4] 1.03 | [5] 1.12 | [6] 1.02 | [7] 1.04 | [8] 0.909 | [9] 0.963 | [10] 0.976 | [11] 0.97 | [12] 0.915

Cc1ccc(N=CN(C)C=Nc2ccc(C)cc2C)c(C)c1
inactive: [1] 1.04 | [2] 1.01 | [3] 1.01 | [4] 1.06 | [5] 1.09 | [6] 0.967 | [7] 1.06 | [8] 1.02 | [9] 0.988 | [10] 1.01 | [11] 0.983 | [12] 0.967

CCOP(=O)(OCC)Oc1ccc([N+](=O)[O-])cc1
inactive: [1] 1.03 | [2] 0.988 | [3] 1.03 | [4] 0.91 | [5] 1.06 | [6] 1.02 | [7] 1.04 | [8] 1.05 | [9] 0.999 | [10] 0.986 | [11] 1.03 | [12] 1.01

CC(C)OC(=O)Nc1ccccc1
inactive: [1] 1.03 | [2] 0.994 | [3] 1.01 | [4] 0.991 | [5] 1.02 | [6] 1.13 | [7] 1.04 | [8] 0.962 | [9] 1.01 | [10] 1 | [11] 1.06 | [12] 1.01

CNC(=O)O/N=C/C(C)(C)SC
inactive: [1] 1.01 | [2] 1.01 | [3] 1.03 | [4] 0.966 | [5] 0.939 | [6] 1.12 | [7] 0.99 | [8] 1 | [9] 1.03 | [10] 0.961 | [11] 1.03 | [12] 1.06

c1ccc(-c2ccccc2)cc1
inactive: [1] 0.991 | [2] 1.03 | [3] 1.01 | [4] 1.09 | [5] 1.1 | [6] 0.94 | [7] 0.749 | [8] 0.945 | [9] 1.04 | [10] 0.998 | [11] 1.02 | [12] 0.993

Clc1ccc(C2(Cn3cncn3)OCCO2)c(Cl)c1
inactive: [1] 0.966 | [2] 0.98 | [3] 0.979 | [4] 1.03 | [5] 0.988 | [6] 0.937 | [7] 0.946 | [8] 0.923 | [9] 1.01 | [10] 0.954 | [11] 0.948 | [12] 0.915

COc1c(Cl)ccc(Cl)c1Cl
inactive: [1] 0.973 | [2] 0.967 | [3] 0.99 | [4] 1.01 | [5] 1.04 | [6] 0.879 | [7] 0.937 | [8] 1 | [9] 0.985 | [10] 0.981 | [11] 1.01 | [12] 0.952

c1cc2c3c(cccc3c1)CC2
inactive: [1] 1 | [2] 1.01 | [3] 1.01 | [4] 1.05 | [5] 1.07 | [6] 1.05 | [7] 1.01 | [8] 1.01 | [9] 1.01 | [10] 0.995 | [11] 0.998 | [12] 1.01

CCOP(=O)(N=C1SCC(C)S1)OCC (stereo not given)
inactive: [1] 1.03 | [2] 1.02 | [3] 0.951 | [4] 1.1 | [5] 1.09 | [6] 0.985 | [7] 0.971 | [8] 1.04 | [9] 0.977 | [10] 0.976 | [11] 0.969 | [12] 0.987

O=C(O)c1cc(Cl)ccc1Cl
inactive: [1] 0.994 | [2] 0.97 | [3] 0.984 | [4] 1.02 | [5] 0.994 | [6] 0.869 | [7] 0.934 | [8] 1.08 | [9] 0.978 | [10] 0.96 | [11] 0.993 | [12] 1.01

CC(C)NC(=O)N1CC(=O)N(c2cc(Cl)cc(Cl)c2)C1=O
inactive: [1] 1.01 | [2] 1.03 | [3] 0.983 | [4] 0.995 | [5] 0.948 | [6] 1.09 | [7] 0.991 | [8] 1 | [9] 0.979 | [10] 1 | [11] 1.07 | [12] 1.05

O=C(Nc1ccccc1)N(Cc1ccc(Cl)cc1)C1CCCC1
inactive: [1] 0.94 | [2] 1 | [3] 0.99 | [4] 1.03 | [5] 0.985 | [6] 1.01 | [7] 1.06 | [8] 1.03 | [9] 0.893 | [10] 0.922 | [11] 0.991 | [12] 0.994

CCc1cccc(CC)c1N(COC)C(=O)CCl
inactive: [1] 0.976 | [2] 0.96 | [3] 0.975 | [4] 0.993 | [5] 1.05 | [6] 0.948 | [7] 1.01 | [8] 1.04 | [9] 0.993 | [10] 0.978 | [11] 0.988 | [12] 0.981

CCN(CC)c1nc(C)cc(OP(=S)(OC)OC)n1
inactive: [1] 0.982 | [2] 1.03 | [3] 0.978 | [4] 1.06 | [5] 0.996 | [6] 0.984 | [7] 0.982 | [8] 0.966 | [9] 0.813 | [10] 0.962 | [11] 0.978 | [12] 0.975

COC(=O)c1sccc1S(=O)(=O)NC(=O)Nc1nc(C)nc(OC)n1
inactive: [1] 0.962 | [2] 0.97 | [3] 0.967 | [4] 1.14 | [5] 0.975 | [6] 0.859 | [7] 1.03 | [8] 1.01 | [9] 0.969 | [10] 0.973 | [11] 0.947 | [12] 0.859

CNC(=O)Oc1cccc2ccccc12
inactive: [1] 1.03 | [2] 1.01 | [3] 0.982 | [4] 1.05 | [5] 1.03 | [6] 0.907 | [7] 1.1 | [8] 1.05 | [9] 0.944 | [10] 1 | [11] 0.973 | [12] 1.03

COC(C)(C)CCCC(C)C/C=C/C(C)=C/C(=O)OC(C)C (stereo not given)
inactive: [1] 1.01 | [2] 1.01 | [3] 1 | [4] 0.831 | [5] 1 | [6] 1.04 | [7] 1.04 | [8] 0.999 | [9] 1 | [10] 1 | [11] 1.01 | [12] 1.01

CC(C)(C)[C@@H](O)[C@H](Oc1ccc(Cl)cc1)n1cncn1
inactive: [1] 0.974 | [2] 0.977 | [3] 0.999 | [4] 1.08 | [5] 1.05 | [6] 1.08 | [7] 1.09 | [8] 0.833 | [9] 0.972 | [10] 1.01 | [11] 1.08 | [12] 1.04
